# Assay results: the supplement of paper PMC3334620
# The full ranking holds about 33,000 sequences; the median of “E-score (-0.5 to 0.5)” is about -0.016, and the highest 2% start at about 0.32. This excerpt belongs to a sample that is enriched for the highest values.
# Biological target: T1, Stp1 (UniProt B3LFK1)
# T1 sequence: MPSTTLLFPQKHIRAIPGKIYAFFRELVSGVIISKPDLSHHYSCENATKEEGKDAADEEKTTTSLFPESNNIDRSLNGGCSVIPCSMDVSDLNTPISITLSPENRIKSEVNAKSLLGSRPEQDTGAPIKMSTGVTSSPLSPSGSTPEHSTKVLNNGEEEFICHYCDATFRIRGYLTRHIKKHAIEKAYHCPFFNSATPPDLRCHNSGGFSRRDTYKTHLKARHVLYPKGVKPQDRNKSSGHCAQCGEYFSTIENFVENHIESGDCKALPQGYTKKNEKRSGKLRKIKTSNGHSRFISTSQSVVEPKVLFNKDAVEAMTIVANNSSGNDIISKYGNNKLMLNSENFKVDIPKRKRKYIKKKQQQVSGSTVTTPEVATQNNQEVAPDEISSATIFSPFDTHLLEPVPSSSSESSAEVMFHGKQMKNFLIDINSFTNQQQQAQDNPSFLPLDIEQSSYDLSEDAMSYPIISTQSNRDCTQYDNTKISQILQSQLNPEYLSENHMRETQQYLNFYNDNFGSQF
# Test: PBM E-score (8-mer binding enrichment) (E-score (-0.5 to 0.5)); higher = stronger / more preferred TF binding
# Settings: protein concentration: 200 nM; construct: GST-full length
# Procedure: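 Universal 'all 10-mer' protein binding microarrays (Agilent AMADID 015681) probed with GST-tagged S. cerevisiae TFs (full-length or DBD) made by in vitro transcription/translation (PURExpress), about 100-200 nM. Bound TF was detected with fluorescent anti-GST. Each ungapped 8-mer (which stands for itself and its reverse complement) is scored by the PBM enrichment score (E-score), a modified Wilcoxon-Mann-Whitney statistic from -0.5 to +0.5, computed with the Universal PBM Analysis Suite. Scale: above 0.35 generally sequence-specific binding.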
row,Sequence,PBM E-score
1,GAAGCGTC,-0.0144
2,ACGTGCGG,0.357
3,ACTGTTCC,-0.131
4,AGCGCGCC,0.196
5,ATATCTAA,0.0738
6,CTAGAGTC,-0.33
7,GCGGCACA,0.463
8,GATACGGC,0.463
9,ATGATGCC,0.337
10,AGAACATA,0.00125
11,CTCGAAAC,0.113
12,ATGCTATC,-0.218
13,ACTTATCC,-0.0589
14,CACGGCCG,0.338
15,GGGGCGTA,-0.174
16,TGGCGAAA,0.088
17,ACGTACGG,0.292
18,AAGGCACT,0.323
19,AACTGGAT,0.0626
20,AAGTTAGG,0.0337
21,AAGCGGAA,0.0259
22,GGGCGGGA,-0.11
23,CGGCCTTC,0.322
24,GGGCCGCA,0.285
25,AGACACGA,-0.124

row,Sequence,PBM E-score
1,ATCGCCTG,-0.135
2,CAGCGCGG,0.211
3,GCCTCACC,0.327
4,CCAGCGCC,0.235
5,CCGCGCGC,0.381
6,GTTGGGTA,-0.109
7,ACGGCGCA,0.482
8,AAACTGCG,-0.0893
9,GCTCGCCC,-0.205
10,CTCTTAGC,0.0466
11,GGGCGCTA,0.0956
12,CGACGCCC,0.0245
13,TCGTATAA,0.136
14,GTATATTA,0.159
15,CTGGCCCC,-0.311
16,GCCGCCGA,0.316
17,AGGCACCG,0.272
18,CCGCACCG,0.288
19,CGGCGCTA,0.453
20,ACAAGGCC,-0.026
21,CGAAAGGA,-0.102
22,AATTCTGA,0.131
23,ATCAGGTC,-0.114
24,ACGAGGCT,0.323
25,GACGGGGC,0.143

row,Sequence,PBM E-score
1,ATACTCAG,0.06
2,AAGGCTCT,0.21
3,AGTGGGCG,0.0679
4,AGCGCTGA,-0.0259
5,AGGCGATA,0.0637
6,ATCGGCTC,0.136
7,TCTCCGCA,-0.0488
8,AACCTGTC,-0.17
9,CCCACACC,-0.0557
10,CCCGTTGA,-0.0684
11,TATTGCGA,0.165
12,GGGCACTA,0.23
13,CACCGTTC,0.0204
14,AGCCGTCC,0.308
15,CTCGCGGC,0.334
16,ACCGCCCC,-0.144
17,ATGCGCCG,0.413
18,CAAGGCGG,0.101
19,CCGCCGCG,0.437
20,CGGCGTTC,0.391
21,CACGCGGG,0.143
22,ACGGCACA,0.479
23,GGAACTTA,-0.0446
24,AGATAGTA,0.0718
25,CGCCGCGC,0.487

row,Sequence,PBM E-score
1,CATTCTCG,0.128
2,GCGGTCCC,-0.16
3,AGGCGCCG,0.462
4,AATGCGGC,0.435
5,ACTACGGC,0.359
6,ACAGTCGG,-0.0418
7,AGCGTTTA,-0.127
8,ACCTATCG,0.0549
9,CCGAAATA,0.0974
10,CGGCATCA,0.438
11,ACAAAAGT,0.0775
12,ATTACGGA,0.0935
13,CCAGCGAA,-0.209
14,ATGAGGCG,0.35
15,GTCACCTA,-0.204
16,CTAGTGCC,0.301
17,GCCGTCTA,0.429
18,CTCACGGA,0.0462
19,AACTGCCG,0.329
20,ACGTTAAT,0.112
21,CAAAAGGC,0.359
22,CCCCGCCC,0.139
23,CCGTACGA,0.298
24,CGCCTTGA,0.0844
25,CGAGAAAG,-0.0578

row,Sequence,PBM E-score
1,GCACGAAC,0.101
2,CCCGCACC,-0.149
3,CCAACGGC,0.316
4,CGGCGAAG,0.292
5,CGATGATC,-0.0137
6,GGGCAATA,0.0993
7,CGATAATC,-0.128
8,ACTCACAC,-0.063
9,CATGTGGG,-0.144
10,TAATTTCA,0.242
11,CATGCCGA,0.188
12,AGCTGCGA,-0.129
13,CTGGAAAG,-0.15
14,ACGCCGAC,0.204
15,CTGTAGCC,0.041
16,CCACGGGG,-0.124
17,CGCCTTGC,0.35
18,CACGGCGG,0.417
19,AGCAGGCT,-0.098
20,ATCGGCAG,-0.00845
21,CAGCCGCA,0.215
22,AGTGCCTG,-0.0958
23,GCAACCTA,0.081
24,ATGGTGCG,-0.0219
25,CTTCCCAC,-0.0242

row,Sequence,PBM E-score
1,AGGCTCCA,-0.0273
2,AATCCGCG,0.111
3,CGCGCCCC,0.209
4,GCAGCGCC,0.33
5,CCGTGCAA,0.325
6,ATCTACAC,0.0776
7,CATTTTGG,0.114
8,CTAACAGC,0.0206
9,AGGTGGCG,-0.0008
10,CATACGGG,0.224
11,ACGGTTAA,0.0599
12,GGCGCCGA,0.421
13,CGCCGCAC,0.478
14,AACGGGGA,-0.0385
15,ATGGCGCG,0.196
16,AATGGCAG,0.0303
17,AGGGGCGC,0.232
18,GCGTCTAC,-0.155
19,CGCCCTGC,0.346
20,AGTGGGGC,-0.231
21,CCGGCTCA,0.0597
22,CAAGGCGC,0.4
23,AAGCTGTG,-0.106
24,ATCGCGCA,-0.0273
25,CTAGCCGC,0.395

row,Sequence,PBM E-score
1,CAAGGCTC,0.0922
2,AGCGGCCC,-0.00454
3,ATCTCTTG,-0.137
4,CCCGCCGA,-0.0885
5,GCGCGGAC,0.256
6,AGGCTCAA,0.0744
7,AAAGGATT,-0.109
8,GAGGAGGC,0.00167
9,GGAGTACA,-0.00077
10,GTGGTCTA,-0.307
11,ATGATCAT,0.17
12,CAAACGGG,0.175
13,ACACCTTA,0.0262
14,AAGCTACT,-0.0664
15,GCGTACGC,-0.0472
16,AACAACCA,0.0647
17,ACGCTAAG,0.00258
18,GGCCCGTA,-0.0728
19,CGCCGCCA,0.154
20,ACGCACCG,0.0649
21,CAGCGGCA,0.3
22,CAACGCCG,0.391
23,AAGCCGGG,-0.211
